Reference: PubChem BioAssay (Tox21)
Results filed as inconclusive are left out. Active and inactive are the calls of the source. Calls come from the whole dose curve; as a rule, active = well fitted cell-killing curve with a large enough effect in the repeat runs; inconclusive = weak or mixed curves, or effect the other way; inactive = no such curve, though single readings can be large or run the other way.

Test: qHTS assay to identify small molecule agonists of the vitamin D receptor (VDR) signaling pathway - cell viability counter screen (AID 743224); note: nearly all actives have a fitted effect of over 50% in size
Conditions: VDR-bla HEK293T viability, CellTiter-Glo luminescence, 16 h; series mostly up to 62.6 µM
Outline: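 Here cell health was gauged by luminescent ATP detection (CellTiter-Glo, 30 min RT) in VDR-bla cells that had been incubated with test compounds for 16 h at 37C and 5% CO2.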

SMILES	outcome
Cc1cc(C)c(C)c(O)c1	inactive
Cc1ccc(S(=O)(=O)NC(=O)NC2CCCC2)cc1	inactive
OCCc1ccncc1	inactive
C=C(C)C(=O)OCCCCCCCCCCOC(=O)C(=C)C	inactive
CCC1=C(C)CN(C(=O)NCCc2ccc(S(=O)(=O)NC(=O)NC3CCC(C)CC3)cc2)C1=O (stereo unspecified)	inactive
O=C(C1CCCCC1)N1CC(=O)N2CCCc3ccccc3C2C1 (stereo unspecified)	inactive
N#CCCCC(C#N)CCC#N (stereo unspecified)	inactive
C[C@H](CN1CCCC1)C(=O)c1ccc(C(F)(F)F)cc1	inactive
CCCc1nc(C)c2c(=O)[nH]c(-c3cc(S(=O)(=O)N4CCN(CC)CC4)ccc3OCC)nn12	inactive
Cc1cccc(C)c1NC(=O)CN1CCCC1	inactive
NCCOCCOCCN	inactive
C=CC(=O)OCCCCCCCCCC	inactive
O=c1[nH]nc(-c2ccc([N+](=O)[O-])o2)o1	inactive
CCN(CC)CC(=O)OCC(=O)[C@@]1(O)CC[C@H]2[C@@H]3CCC4=CC(=O)CC[C@]4(C)[C@H]3[C@@H](O)C[C@@]21C	inactive
CCOC(OCC)OCC	inactive
Cc1ccc2ccccc2c1[N+](=O)[O-]	inactive
COC(=O)/C=C/C(C)=C\C=C\C(C)=C\C=C\C=C(C)\C=C\C=C(C)\C=C\C(=O)O	inactive
CO[C@@H]1COCC[C@@H]1N[C@@H]1CC[C@@](C(=O)N2CCc3ncc(C(F)(F)F)cc3C2)(C(C)C)C1	inactive
CCCC(=O)OCc1ccccc1	inactive
c1ccc(CCNc2nc(-c3ccccc3)cs2)cc1	inactive
C[C@]12CCC(=O)C=C1[C@@H]1C[C@@H]1[C@H]1[C@@H]3[C@@H]4C[C@@H]4[C@@]4(CCC(=O)O4)[C@@]3(C)CC[C@@H]12	inactive
